From PubChem BioAssay (NCI)
This is part of a sample that, as a whole, favours compounds with a hit. Of some 83,000 tested, about 20% had one in any assay.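 How to read the values: 0–100, growth inhibition (40 = 60% inhibited); 0, no net growth; -100 to 0, cell death (-40 = 40% of starting cells died; -100 = all dead).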 The source made the active and inactive calls. How the source made its calls: active means growth percent below 10; inactive means the rest.

Key:
Assay in all cases: NCI-60 one-dose screen, 48 h (100 = growth as untreated, 0 = no growth, -100 = all killed)
Settings in all cases: 10 µM unless noted
T-47D breast = tested on: T-47D breast
BT-549 breast = tested on: BT-549 breast
MDA-MB-435 melanoma = tested on: MDA-MB-435 melanoma
SW-620 colon = tested on: SW-620 colon
MCF7 breast = tested on: MCF7 breast
HCT-116 colon = tested on: HCT-116 colon
HCC-2998 colon = tested on: HCC-2998 colon
KM12 colon = tested on: KM12 colon

Measured: growth

COC1=CC(=O)c2ccccc2C1=O
active: MDA-MB-435 melanoma -48.2%
inactive: T-47D breast 59% | BT-549 breast 85% | SW-620 colon 108% | MCF7 breast 56.9% | HCT-116 colon 29.9% | HCC-2998 colon 107% | KM12 colon 94.8%

O=C(c1nc2ccccc2[nH]1)C1C(c2ccc(Cl)cc2)C2CC3CCCC[C@H]3N2[C@@]12C(=O)Nc1cc(Cl)ccc12 (some centres undefined)
inactive: T-47D breast 24.8% | BT-549 breast 80.8% | MDA-MB-435 melanoma 24.8% | SW-620 colon 33.2% | MCF7 breast 17.3% | HCT-116 colon 23.4% | HCC-2998 colon 52% | KM12 colon 45.8%

CC(=O)O[C@@H]1C2CCC3C(CC[C@@]4(C)C3CC[C@@H]4C(C)N(C)C)[C@@]2(C)CC[C@@H]1NC(=O)C=C(C)C (some centres undefined)
active: T-47D breast -28% | MDA-MB-435 melanoma -47.4% | SW-620 colon -64.5% | MCF7 breast -16.9% | HCT-116 colon -55% | HCC-2998 colon -23.5% | KM12 colon 9.21%
inactive: BT-549 breast 26.4%

O=[N+]([O-])c1ccc(N=Nc2cc(S(=O)(=O)O)c3cccc(S(=O)(=O)O)c3c2O)cc1
inactive: T-47D breast 108% | BT-549 breast 105% | MDA-MB-435 melanoma 86% | SW-620 colon 112% | MCF7 breast 97.7% | HCT-116 colon 97.7% | HCC-2998 colon 112% | KM12 colon 118%

O=C(/C(=C/c1ccc([N+](=O)[O-])cc1)SCc1ccc(F)cc1)c1ccc(F)cc1
active: SW-620 colon -27.5% | MCF7 breast 9.8% | HCT-116 colon -25.2%
inactive: T-47D breast 79.8% | BT-549 breast 98.2% | MDA-MB-435 melanoma 85% | HCC-2998 colon 88.4% | KM12 colon 59.8%

COc1ccc(-c2cnc3c(-c4cccc5ncccc45)cnn3c2)cc1
inactive: T-47D breast 45.7% | BT-549 breast 37.1% | MDA-MB-435 melanoma 58% | SW-620 colon 73.8% | MCF7 breast 72.2% | HCT-116 colon 11.9% | KM12 colon 69.3%

CN1[C@@H]2CC[C@H]1/C(=C\c1ccccc1)C(=O)/C2=C/c1ccccc1
inactive: T-47D breast 56% | BT-549 breast 35% | MDA-MB-435 melanoma 25% | SW-620 colon 28.8% | MCF7 breast 20.4% | HCT-116 colon 11.9% | HCC-2998 colon 63.3% | KM12 colon 20.7%

CSc1nc2sc3cccc(Cl)c3n2c(=N)c1C#N
inactive: T-47D breast 83.9% | BT-549 breast 96.7% | MDA-MB-435 melanoma 104% | SW-620 colon 102% | MCF7 breast 88.4% | HCT-116 colon 101% | HCC-2998 colon 106% | KM12 colon 101%

COc1ccc2nc(-c3ccc(-c4noc(-c5cc(OC)c(OC)c(OC)c5)n4)cc3)[nH]c2c1
inactive: T-47D breast 83.8% | BT-549 breast 26.8% | MDA-MB-435 melanoma 39.1% | SW-620 colon 63.8% | MCF7 breast 41.3% | HCT-116 colon 33% | HCC-2998 colon 111% | KM12 colon 55.4%

CNCCOc1nc2c3cnccc3cc(-c3cc(OC)c(OC)c(OC)c3)c2c2ccncc12
active: T-47D breast -12.4% | BT-549 breast -45.5% | MDA-MB-435 melanoma -90.1% | SW-620 colon 3.63% | MCF7 breast -0.459% | HCT-116 colon -89.9% | KM12 colon 5.03%

COc1cc(/C=C\C(=O)O)ccc1OCc1ccccc1
inactive: T-47D breast 82.1% | BT-549 breast 112% | MDA-MB-435 melanoma 119% | SW-620 colon 105% | MCF7 breast 96% | HCT-116 colon 95.2% | HCC-2998 colon 104% | KM12 colon 104%

Cc1nn(-c2ccccc2)c(Cl)c1/C=N\N=c1/sc2ccccc2n1C
inactive: T-47D breast 93.7% | BT-549 breast 92.8% | MDA-MB-435 melanoma 102% | SW-620 colon 101% | MCF7 breast 97% | HCT-116 colon 84.5% | KM12 colon 106%

CCCCC/C=C/C(C)=C/C1CC(C)C/C=C/CCC(O)C(OC(N)=O)CCC(C)CC(O)C(C)C(=O)O1 (centres undefined)
inactive: T-47D breast 91.6% | BT-549 breast 120% | MDA-MB-435 melanoma 50.6% | SW-620 colon 103% | MCF7 breast 86.5% | HCT-116 colon 94.1% | KM12 colon 102%

Cc1ccc(-n2cc(-c3ccccc3)c3c2N=NN2CCN=C32)cc1
inactive: T-47D breast 93.5% | BT-549 breast 125% | MDA-MB-435 melanoma 101% | SW-620 colon 92.5% | MCF7 breast 98.7% | HCT-116 colon 95.8% | KM12 colon 102%

OCc1cnc2ccccc2c1NC1CCCCCC1
inactive: T-47D breast 65% | BT-549 breast 105% | MDA-MB-435 melanoma 91.4% | SW-620 colon 98% | MCF7 breast 73.5% | HCT-116 colon 77.9% | KM12 colon 96.4%
